From PubChem BioAssay (NCI)
Compounds without any hit were thinned out: in the full panel of roughly 79,000, 15% have a hit. Active and inactive are the calls of the source. Cut-off read from the data, not from the text of the source: active = growth inhibition above about 70%; inactive = the rest. Where a SMILES comes first, the peptide text is derived from it. [ ]: non-standard residue; d: D form. The star is where a group is joined. mTyr = N[CH](Cc1cccc(O)c1)C(=O)O; Cbz = O=C(OCc1ccccc1)*; OBn = c1ccc(CO*)cc1

Test: NCI Yeast Anticancer Drug Screen. Data for the cln2 rad14 strain (AID 165);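 note: 0% = growth equal to vehicle treated cultures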
Settings: S. cerevisiae cln2 rad14 strain, at 50.0 µM (retest, dose inferred, filed as 5.0), stronger effect = higher value
Outline: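 Compounds are applied to the cln2 rad14 yeast strain, and growth is then compared with that of vehicle-treated cultures to give inhibition.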

Compound	growth inhibition
CC(/C=N/NS(=O)(=O)c1ccc(C)cc1)=C(c1ccccc1)c1ccccc1	89% (active)
CCOC(=O)Cc1cc(=O)oc2c(CN3CCN(c4ccc(C)cc4)CC3)c(O)ccc12	74% (active)
Clc1ccc(/C=N\Nc2c3ccccc3nc3ccccc23)cc1Cl	4% (inactive)
CNC(=O)c1cc(NC(=O)c2ccc(C(=O)Nc3cc(C(=O)NC)cc(C4=NCCN4)c3)cc2)cc(C2=NCCN2)c1	8% (inactive)
O=P1(O)c2ccccc2CS(=O)(=O)Cc2ccccc21	29% (inactive)
CC1=C(C(=O)NCc2ccccc2)C(c2ccccc2[N+](=O)[O-])C(C(=O)NCc2ccccc2)=C(C)N1	-4% (inactive)
Oc1ccc(C2CCCCC2)cc1	37% (inactive)
CCN(CC)CCOc1cccc2c1C(=O)c1c(O)cccc1C2=O	38% (inactive)
CCN(CC)C1Oc2cc3c(cc2C(c2ccc(OC)cc2)C1C)OCO3 (stereo not given)	95% (active)
COc1ccc(C2C3CCCC(C(c4ccc(OC)cc4)N2C)C32NC(=O)NC2=O)cc1 (stereo not given)	97% (active)
Clc1ccc(SSc2ccc(Cl)cn2)nc1	51% (inactive)
CN=c1sc2c(n1C)C(=O)c1ccccc1C2=O	23% (inactive)
O=C(Nc1cccc(Cl)c1)OCCOC(=O)Nc1cccc(Cl)c1	98% (active)
O=[N+]([O-])c1ccc2c(c1)Cc1cc(Cl)ccc1-2	3% (inactive)
Cc1c(-c2ccccc2)ccnc1/C=N/NC(=S)NCCc1ccccc1	80% (active)
O=C(O)CCC(=O)NCCNC(=O)CC(=O)O	-48% (inactive)
Cc1cc2c(cc1S(=O)(=O)O)C1C(C3C2C2(Cl)C(Cl)=C(Cl)C3(Cl)C2(Cl)Cl)C2(Cl)C(Cl)=C(Cl)C1(Cl)C2(Cl)Cl (stereo not given)	84% (active)
O=C1/C(=C/c2ccccc2)CNC/C1=C\c1ccccc1	98% (active)
Cc1ccc2c(c1)-c1cc(C)ccc1C2(O)c1ccccc1	79% (active)
CCCc1cc2c(cc1COc1ccccc1C(=O)O)OCO2	51% (inactive)

Compound	growth inhibition
O=C1OC(c2ccc3c(c2)OCO3)Sc2ccccc21 (stereo not given)	4% (inactive)
Cc1cc(NC(=S)SCc2ccc(Cl)cc2)ccc1F	99% (active)
NC(=O)CC1CCC(c2ccccc2)CC1 (stereo not given)	-8% (inactive)
[O-]c1c2cc(-[n+]3c(-c4ccccc4)cc(-c4ccccc4)cc3-c3ccccc3)cc1CO[C@@H](c1ccccc1)[C@H](c1ccccc1)OCc1cccc(n1)CO[C@@H](c1ccccc1)[C@H](c1ccccc1)OC2	98% (active)
OCCN(CCO)c1cc(/C=C/c2ccnc3ccccc23)nc2ccccc12	43% (inactive)
COC(=O)C(Cc1cccc(O)c1)NC(=O)C(CC(=O)OCc1ccccc1)NC(=O)OCc1ccccc1 (stereo not given) (Cbz-Asp(OBn)-[mTyr]-OMe; configuration not given here)	64% (inactive)
COc1cc[c]([Sn]([c]2ccc(OC)cc2)([c]2ccc(OC)cc2)[c]2ccc(OC)cc2)cc1	-9% (inactive)
COC(=O)CCCCCOS(=O)(=O)c1ccc(C)cc1	-14% (inactive)
O=S(=O)(C#Cc1ccccc1)c1ccccc1	99% (active)
N#CC1(C#N)C(C#N)(C#N)C12CCCCCC2	95% (active)
CCOC(=O)/C(C)=N/Nc1cc(Cl)ccc1O	51% (inactive)
N/C(CC(=O)NOC(=O)c1ccccc1)=N/OC(=O)c1ccccc1	100% (active)
C/C(=N\NC(=S)N1CCC(C)CC1)c1ncccn1	98% (active)
Cc1ccc(S(=O)(=O)OCC(/C=N/NC(N)=O)OCOC(C)/C=N/NC(N)=O)cc1 (stereo not given)	-8% (inactive)
CN1COc2c(Cl)cc(Cl)cc2C1	46% (inactive)
c1ccc2cc3c(cc2c1)Nc1c2ccccc2nc2cccc-3c12	54% (inactive)
CCCCN(CCCC)S(=O)(=O)c1ccccc1	-9% (inactive)
Cc1cccc(N2C(c3ccccc3)c3ccc(C)cc3NS2=O)c1 (stereo not given)	1% (inactive)
CN(C)c1ccc(/C=N/c2nc(-c3ccccc3)cs2)cc1	89% (active)
O=C1c2ccccc2-c2nc3ncccc3cc21	63% (inactive)

Same assay, conditions: S. cerevisiae cln2 rad14 strain, at 50.0 µM, stronger effect = higher value

Compound	growth inhibition
CC(/C=N/NS(=O)(=O)c1ccc(C)cc1)=C(c1ccccc1)c1ccccc1	72.8% (active)
CCOC(=O)Cc1cc(=O)oc2c(CN3CCN(c4ccc(C)cc4)CC3)c(O)ccc12	1.2% (inactive)
Clc1ccc(/C=N\Nc2c3ccccc3nc3ccccc23)cc1Cl	11.9% (inactive)
CNC(=O)c1cc(NC(=O)c2ccc(C(=O)Nc3cc(C(=O)NC)cc(C4=NCCN4)c3)cc2)cc(C2=NCCN2)c1	92.8% (active)
O=P1(O)c2ccccc2CS(=O)(=O)Cc2ccccc21	-13.2% (inactive)
CC1=C(C(=O)NCc2ccccc2)C(c2ccccc2[N+](=O)[O-])C(C(=O)NCc2ccccc2)=C(C)N1	62.9% (inactive)
Oc1ccc(C2CCCCC2)cc1	5.7% (inactive)
CCN(CC)CCOc1cccc2c1C(=O)c1c(O)cccc1C2=O	74.3% (active)
CCN(CC)C1Oc2cc3c(cc2C(c2ccc(OC)cc2)C1C)OCO3 (stereo not given)	81% (active)
COc1ccc(C2C3CCCC(C(c4ccc(OC)cc4)N2C)C32NC(=O)NC2=O)cc1 (stereo not given)	97.2% (active)
Clc1ccc(SSc2ccc(Cl)cn2)nc1	20.6% (inactive)
CN=c1sc2c(n1C)C(=O)c1ccccc1C2=O	25.6% (inactive)
O=C(Nc1cccc(Cl)c1)OCCOC(=O)Nc1cccc(Cl)c1	98.4% (active)
O=[N+]([O-])c1ccc2c(c1)Cc1cc(Cl)ccc1-2	81.4% (active)
Cc1c(-c2ccccc2)ccnc1/C=N/NC(=S)NCCc1ccccc1	70% (inactive)
O=C(O)CCC(=O)NCCNC(=O)CC(=O)O	36.3% (inactive)
Cc1cc2c(cc1S(=O)(=O)O)C1C(C3C2C2(Cl)C(Cl)=C(Cl)C3(Cl)C2(Cl)Cl)C2(Cl)C(Cl)=C(Cl)C1(Cl)C2(Cl)Cl (stereo not given)	60.7% (inactive)
O=C1/C(=C/c2ccccc2)CNC/C1=C\c1ccccc1	92.5% (active)
Cc1ccc2c(c1)-c1cc(C)ccc1C2(O)c1ccccc1	97.2% (active)
CCCc1cc2c(cc1COc1ccccc1C(=O)O)OCO2	33.4% (inactive)

Compound	growth inhibition
O=C1OC(c2ccc3c(c2)OCO3)Sc2ccccc21 (stereo not given)	-2.5% (inactive)
Cc1cc(NC(=S)SCc2ccc(Cl)cc2)ccc1F	88% (active)
NC(=O)CC1CCC(c2ccccc2)CC1 (stereo not given)	-47.6% (inactive)
[O-]c1c2cc(-[n+]3c(-c4ccccc4)cc(-c4ccccc4)cc3-c3ccccc3)cc1CO[C@@H](c1ccccc1)[C@H](c1ccccc1)OCc1cccc(n1)CO[C@@H](c1ccccc1)[C@H](c1ccccc1)OC2	90.2% (active)
OCCN(CCO)c1cc(/C=C/c2ccnc3ccccc23)nc2ccccc12	61.5% (inactive)
COC(=O)C(Cc1cccc(O)c1)NC(=O)C(CC(=O)OCc1ccccc1)NC(=O)OCc1ccccc1 (stereo not given) (Cbz-Asp(OBn)-[mTyr]-OMe; configuration not given here)	89.8% (active)
COc1cc[c]([Sn]([c]2ccc(OC)cc2)([c]2ccc(OC)cc2)[c]2ccc(OC)cc2)cc1	85.8% (active)
COC(=O)CCCCCOS(=O)(=O)c1ccc(C)cc1	84.2% (active)
O=S(=O)(C#Cc1ccccc1)c1ccccc1	99.2% (active)
N#CC1(C#N)C(C#N)(C#N)C12CCCCCC2	98.7% (active)
CCOC(=O)/C(C)=N/Nc1cc(Cl)ccc1O	70.8% (active)
N/C(CC(=O)NOC(=O)c1ccccc1)=N/OC(=O)c1ccccc1	99% (active)
C/C(=N\NC(=S)N1CCC(C)CC1)c1ncccn1	98.8% (active)
Cc1ccc(S(=O)(=O)OCC(/C=N/NC(N)=O)OCOC(C)/C=N/NC(N)=O)cc1 (stereo not given)	46.8% (inactive)
CN1COc2c(Cl)cc(Cl)cc2C1	-4% (inactive)
c1ccc2cc3c(cc2c1)Nc1c2ccccc2nc2cccc-3c12	56.5% (inactive)
CCCCN(CCCC)S(=O)(=O)c1ccccc1	-11.4% (inactive)
Cc1cccc(N2C(c3ccccc3)c3ccc(C)cc3NS2=O)c1 (stereo not given)	98.7% (active)
CN(C)c1ccc(/C=N/c2nc(-c3ccccc3)cs2)cc1	97.2% (active)
O=C1c2ccccc2-c2nc3ncccc3cc21	57.9% (inactive)
